Laboratory results reported in PubChem BioAssay AID1159580 (chemical genetic matrix, 2015).
Several values for one entry are separate records, joined by “and”; a condition that tells them apart may be missing. Equal entries are not always repeated. The campaign covered roughly 5,500 compounds. About 2,000 (36%) were called active. Inconclusive results (about 18%) are left out. Rule as the data show it: active = normalized growth mostly below about 0.91 (no sharp cut-off); inconclusive = no clear call, values can overlap the other calls; inactive = mostly above about 0.92. The list shows a part of the results.

Experiment: chemical genetic growth profiling, strain panel (AID 1159580);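 also: tested at 20 µM; growth read once vehicle control cultures reached saturation at 30 °C; 1 = growth at the plate median or of vehicle wells; lower values mean less growth of the strain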
Conditions: S. cerevisiae deletion strains, growth OD

Measured: normalized growth

CCCCOc1cc(C(=O)NCCN(CC)CC)c2ccccc2n1
inactive: locus YAL021C, strain ccr4, hits give low values 0.956 | locus YAL026C, strain drs2, hits give low values 0.986 | locus YAL030W, strain snc1, hits give low values 0.972 | locus YBL061C, strain skt5, hits give low values 0.97 | locus YBR009C, strain hhf1, hits give low values 0.97 | locus YBR021W, strain FUR4, hits give low values 1.02 | locus YBR023C, strain chs3, hits give low values 0.977 | locus YBR171W, strain sec66, hits give low values 0.947 | locus YBR229C, strain ROT2, hits give low values 1.01 | locus YBR231C, strain swc5, hits give low values 0.959 | locus YBR279W, strain paf1, hits give low values 0.998 | locus YCL011C, strain gbp2, hits give low values 0.987 | locus YCL016C, strain dcc1, hits give low values 1.01 | locus YCL029C, strain bik1, hits give low values 1.01 | locus YCL061C, strain MRC1, hits give low values 0.967 | locus YCL069W, strain vba3, hits give low values 0.984 | locus YCR088W, strain abp1, hits give low values 0.954 | locus YDL005C, strain med2, hits give low values 0.972 | locus YDL035C, strain GPR1, hits give low values 1.03 | locus YDL040C, strain nat1, hits give low values 0.96 | locus YDL074C, strain BRE1, hits give low values 1 | locus YDL101C, strain DUN1, hits give low values 1 | locus YDL134C, strain PPH21, hits give low values 1.03 | locus YDL185W, strain tfp1, hits give low values 1.01 | locus YDL192W, strain arf1, hits give low values 1 | locus YDR001C, strain nth1, hits give low values 0.933 | locus YDR069C, strain doa4, hits give low values 0.932 | locus YDR101C, strain arx1, hits give low values 1.01 | locus YDR137W, strain rgp1, hits give low values 1.02 | locus YDR159W, strain sac3, hits give low values 0.973 | locus YDR162C, strain NBP2, hits give low values 1.01 | locus YDR195W, strain ref2 0.932 | locus YDR297W, strain sur2, hits give low values 0.966 | locus YDR318W, strain mcm21, hits give low values 0.984 | locus YDR334W, strain swr1, hits give low values 0.925 | locus YDR335W, strain msn5, hits give low values 0.942 | locus YDR388W, hits give low values 0.995 | locus YDR392W, strain spt3, hits give low values 1.05 | locus YDR502C, strain sam2, hits give low values 0.996 | locus YEL003W, strain gim4, hits give low values 0.959 | locus YEL037C, strain rad23, hits give low values 0.968 | locus YEL061C, strain CIN8 (second series), hits give low values 0.941 | locus YEL061C, strain CIN8, hits give low values 1 | locus YER015W, strain faa2, hits give low values 0.973 | locus YER016W, strain bim1, hits give low values 1.01 | locus YER110C, hits give low values 1 | locus YER111C, strain swi4, hits give low values 0.966 | locus YER155C, strain BEM2 (second series), hits give low values 0.886 | locus YER155C, strain BEM2, hits give low values 0.998 | locus YER167W, strain BCK2, hits give low values 1 | locus YFR010W, strain ubp6, hits give low values 0.94 | locus YGL078C, strain dbp3, hits give low values 0.995 | locus YGL086W, strain mad1, hits give low values 0.992 | locus YGL167C, strain pmr1, hits give low values 0.939 | locus YGL173C, strain kem1, hits give low values 0.966 | locus YGL227W, strain vid30, hits give low values 0.956 | locus YGL240W, strain doc1, hits give low values 0.92 | locus YGL248W, strain PDE1, hits give low values 0.999 | locus YGL253W, strain hxk2, hits give low values 0.995 | locus YGR078C, strain PAC10, hits give low values 1 | locus YGR135W, strain pre9, hits give low values 0.977 | locus YGR252W, strain gcn5, hits give low values 0.914 | locus YHR013C, strain ard1, hits give low values 1.01 | locus YHR027C, strain rpn1, hits give low values 0.973 | locus YHR030C, strain SLT2, hits give low values 1.01 and 1.04 | locus YHR079C, strain IRE1 (second series), hits give low values 0.982 | locus YHR079C, strain IRE1, hits give low values 1.02 | locus YHR094C, strain hxt1, hits give low values 0.991 | locus YHR129C, strain ARP1, hits give low values 1.01 | locus YHR142W, strain chs7, hits give low values 0.974 | locus YHR200W, strain rpn10, hits give low values 0.998 | locus YIL066C, strain RNR3, hits give low values 1.01 | locus YIL073C, strain SPO22, hits give low values 1.03 | locus YIL125W, strain kgd1, hits give low values 0.997 | locus YIR030C, strain dcg1, hits give low values 0.993 | locus YJL092W, strain hpr5, hits give low values 0.979 | locus YJL095W, strain BCK1 (second series), hits give low values 0.966 | locus YJL095W, strain BCK1, hits give low values 0.988 and 1.04 | locus YJL115W, strain asf1, hits give low values 0.94 | locus YJL129C, strain trk1, hits give low values 0.939 | locus YJL134W, strain LCB3, hits give low values 1 | locus YJL154C, strain vps35, hits give low values 0.942 | locus YJL164C, strain tpk1, hits give low values 1 | locus YJL166W, strain qcr8, hits give low values 0.937 | locus YJL168C, strain set2, hits give low values 0.997 | locus YJL187C, strain SWE1 (second series), hits give low values 0.999 | locus YJR043C, strain POL32, hits give low values 1.02 | locus YJR066W, strain TOR1, hits give low values 0.968
